PubChem BioAssay (NCI)
Values joined by “and” are separate entries in the source; they are usually repeats but may differ in a detail not shown here. Identical values can stand only once. This is part of a sample that, as a whole, favours compounds with a hit. Of some 83,000 tested, about 20% had one in any assay.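 Percent growth is the endpoint: 0 to 100 indicates growth inhibition (40 means 60% inhibition), 0 means no net growth, and negative values indicate cell death.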 Active and inactive are the calls of the source. Rule for the calls: active = growth percent below 10; inactive = the rest.

How the values were obtained:
Assay in all cases: NCI-60 one-dose screen, 48 h (100 = growth as untreated, 0 = no growth, -100 = all killed)
Conditions in all cases: 10 µM unless noted
[1] = tested on: HCT-15 colon
[2] = tested on: HT29 colon
[3] = tested on: SNB-75 CNS
[4] = tested on: SNB-19 CNS
[5] = tested on: U251 CNS
[6] = tested on: PC-3 prostate
[7] = tested on: SK-MEL-5 melanoma
[8] = tested on: UACC-62 melanoma
[9] = tested on: LOX IMVI melanoma
[10] = tested on: SK-MEL-28 melanoma

SMILES | growth [1] | growth [2] | growth [3] | growth [4] | growth [5] | growth [6] | growth [7] | growth [8] | growth [9] | growth [10]
CCOc1ccccc1NC(=O)N/C(N)=N/c1nc2ccccc2s1 | 2.52% (active) | -48.7% (active) | 32.8% (inactive) | 14.7% (inactive) | 10.4% (inactive) | 23.3% (inactive) | -40.9% (active) | 28.1% (inactive) | 0.997% (active) | 54.3% (inactive)
Fc1ccc(N2CC(Cn3c(C(F)(F)F)cc4c(Cl)ncnc43)C2)c(F)c1 | -76.5% (active) | -59.4% (active) | 24.6% (inactive) | -39.1% (active) | -26.6% (active) | 0.119% (active) | 88.9% (inactive) | 6.55% (active) | -93.6% (active) | -89.8% (active)
O=C1c2cccc3c(N4CCN(Cc5ccccc5)CC4)ccc(c23)C(=O)N1c1cccc(-c2nn(-c3ccccc3)cc2-c2nc3ccccc3s2)c1 | 110% (inactive) | 115% (inactive) | 84.3% (inactive) | 103% (inactive) | 106% (inactive) | 88.1% (inactive) | 102% (inactive) | 94.6% (inactive) | 97.9% (inactive) | 106% (inactive)
O=C1CC(c2ccc(I)cc2)OC2C=Cc3ccccc3C12 (stereo not given) | 94.9% (inactive) | 90.7% (inactive) | 111% (inactive) | 101% (inactive) | 99.5% (inactive) | 101% (inactive) | 104% (inactive) | 78.9% (inactive) | 99.6% (inactive) | 116% (inactive)
CN(CCSSCCN1CCOCC1)C(=O)Oc1cc2c(c3ccccc13)[C@H](CCl)CN2C(=O)c1cc2cc(OCCCN3CCC3)ccc2[nH]1 | -49.3% (active) | -40.5% (active) | -46% (active) | -100% (active) | -60.3% (active) | -21.9% (active) | -89.6% (active) | -72.7% (active) | -73% (active) | -58% (active)
c1n[nH]cc1-c1nc2ccc3[nH]ncc3c2c2c1CC1(CCOCC1)CC2 | 39% (inactive) | 25.9% (inactive) | 6.74% (active) | 37.4% (inactive) | 29.3% (inactive) | 47.4% (inactive) | 29% (inactive) | 14% (inactive) | 29.2% (inactive) | 27.1% (inactive)
CCN(C(=O)CN1C(=O)/C(=C/c2ccco2)SC1=S)C1CCS(=O)(=O)C1 (stereo not given) | 88.8% (inactive) | 102% (inactive) | 75.3% (inactive) | 91.8% (inactive) | 104% (inactive) | 109% (inactive) | 91.9% (inactive) | 92.6% (inactive) | 90.6% (inactive) | 98% (inactive)
O=C(CCl)Nc1ccc(C(=O)/C=C/c2cc3ccccc3nc2Cl)cc1 | -85.4% (active) and 19.7% (inactive) | 2.8% (active) and 65% (inactive) | 51.2% (inactive) and 68% (inactive) | -80% (active) and 46.6% (inactive) | -83.8% (active) and 39.7% (inactive) | 11.1% (inactive) and 56.4% (inactive) | -78.4% (active) and 62.4% (inactive) | -33.3% (active) and 12.9% (inactive) | -97.9% (active) and 3.63% (active) | -69.5% (active) and 46.2% (inactive)
CC(=O)Nc1cccc(-n2c(COc3ccc(I)cc3)nc3ccccc32)c1 | 69.6% (inactive) and 108% (inactive) | 105% (inactive) and 119% (inactive) | 57.8% (inactive) and 93.3% (inactive) | 93.5% (inactive) and 103% (inactive) | 81.8% (inactive) and 105% (inactive) | 63.3% (inactive) and 107% (inactive) | 74.1% (inactive) and 104% (inactive) | 61.4% (inactive) and 97.8% (inactive) | 85.3% (inactive) and 107% (inactive) | 107% (inactive) and 116% (inactive)
CS(=O)(=O)Nc1cccc(-n2cnc3cc(-c4ccc(O)cc4)ccc32)c1 | 30.9% (inactive) | 16% (inactive) | 53.8% (inactive) | 25.4% (inactive) | 26.2% (inactive) | 45.8% (inactive) | 19.7% (inactive) | 26.3% (inactive) | 41.9% (inactive) | 63.2% (inactive)
O=C(NNC(=O)c1ccc(OCc2nc3ccc(Cl)cc3[nH]2)cc1)Nc1ccc(Cl)c(Cl)c1 | 98.9% (inactive) | 67.2% (inactive) | 111% (inactive) | 20.2% (inactive) | -1.4% (active) | 63.3% (inactive) | 56.5% (inactive) | 62.7% (inactive) | 40% (inactive) | 8.8% (active)
Cc1oc(-c2ccccc2)nc1CN[C@@H]1C[C@@H]2C[C@H]([C@H]1C)C2(C)C | 18.8% (inactive) | 7.34% (active) | 79.2% (inactive) | 37.6% (inactive) | 41.2% (inactive) | 30.8% (inactive) | -94.1% (active) | -32.6% (active) | -95.5% (active) | 2.07% (active)
COc1ccc(C(=O)c2c(N)c(C#N)cn2-c2ccc([N+](=O)[O-])cc2)cc1 | 104% (inactive) | 102% (inactive) | 92.2% (inactive) | 100% (inactive) | 111% (inactive) | 109% (inactive) | 102% (inactive) | 93.1% (inactive) | 96.3% (inactive) | 112% (inactive)
O=C(N/N=C/c1ccc(-c2cccc([N+](=O)[O-])c2)s1)c1[nH]c2ccc(Br)cc2c1-c1ccccc1 | 84.9% (inactive) | 109% (inactive) | 86.8% (inactive) | 56.1% (inactive) | 73.4% (inactive) | 85.7% (inactive) | 93.8% (inactive) | 70.5% (inactive) | 85.8% (inactive) | 87.6% (inactive)
CCN1C(=O)N(CC)C2NNC(Sc3c(C(=O)O)c4ccccc4n(CCC(C)C)c3=O)=NC21 (stereo not given) | 2.84% (active) | -30% (active) | 26.1% (inactive) | 15.5% (inactive) | 2.04% (active) | 26.1% (inactive) | 3.73% (active) | 17.9% (inactive) | -41.7% (active) | 45.5% (inactive)
CS(=O)(=O)Nc1cccc(-n2c(COc3ccc(OC(F)(F)F)cc3)nc3ccccc32)c1 | 94.6% (inactive) and 105% (inactive) | 103% (inactive) and 114% (inactive) | 55.4% (inactive) and 95.4% (inactive) | 93.8% (inactive) and 101% (inactive) | 85% (inactive) and 101% (inactive) | 70.7% (inactive) and 103% (inactive) | 78.8% (inactive) and 106% (inactive) | 72.3% (inactive) and 107% (inactive) | 83.7% (inactive) and 110% (inactive) | 118% (inactive) and 133% (inactive)
N#CC1=C(c2ccco2)Nc2c(c(-c3ccccc3)nn2-c2ccccc2)C12C(=O)Nc1ccc(Cl)cc12 (stereo not given) | 30.4% (inactive) | 41.9% (inactive) | -56.4% (active) | 3.22% (active) | -21.7% (active) | -41% (active) | 50.4% (inactive) | 37.4% (inactive) | 2.55% (active) | 45.6% (inactive)
O=C1c2cccc3c(N4CCN(c5ccccc5)CC4)ccc(c23)C(=O)N1c1cccc(-c2nn(-c3ccccc3)cc2-c2nc3ccccc3s2)c1 | 112% (inactive) | 116% (inactive) | 98.1% (inactive) | 100% (inactive) | 100% (inactive) | 85.9% (inactive) | 99% (inactive) | 91.4% (inactive) | 94.5% (inactive) | 104% (inactive)
Cn1cc(-c2cc(N)n3nc(-c4c[nH]c5ccc(F)cc45)cc3n2)c2cccnc21 | -52.3% (active) | -70.1% (active) | -48.5% (active) | -24.8% (active) | -84.7% (active) | -45.3% (active) | -98.4% (active) | -93.6% (active) | -97.9% (active) | -92.6% (active)
FC(F)(F)c1cc2c(Cl)ncnc2n1CCC1CCOCC1 | -37.7% (active) | 48.5% (inactive) | -91.1% (active) | -99% (active) | -14.4% (active) | 2.75% (active) | -83.7% (active) | -34.5% (active) | -97% (active) | -0.403% (active)
COC(=O)CSC1=C(C)C(=O)C(OC)=C(OC)C1=O | 86.3% (inactive) | 103% (inactive) | 66.6% (inactive) | 90.3% (inactive) | 98.1% (inactive) | 76.9% (inactive) | 86.4% (inactive) | 70.5% (inactive) | 83.3% (inactive) | 104% (inactive)
CCOC(=O)/C(F)=C/C1CC1CCc1ccc(OCC)cc1 (stereo not given) | 70.6% (inactive) | 58.5% (inactive) | 81.3% (inactive) | 95.4% (inactive) | 104% (inactive) | 85.2% (inactive) | 63.7% (inactive) | 87.5% (inactive) | 97.9% (inactive) | 110% (inactive)
CC1=C(C(=O)OCc2ccccc2)C(c2ccc(N(C)C)cc2)n2c(nc3ccccc32)N1 (stereo not given) | 71.4% (inactive) | 100% (inactive) | 61.2% (inactive) | 86.2% (inactive) | 90.4% (inactive) | 80.8% (inactive) | 71.7% (inactive) | 42% (inactive) | 75.7% (inactive) | 79.9% (inactive)
